± gives the standard deviation.
Tested on: MILI (PIWIL2) piRISC loaded with L1MC piRNA (26 nt)
Experiment: pre-steady-state target cleavage rate (min^-1); guide: L1MC piRNA 5'p-UAACUAAAUACUAUGCAAGCUGUAGG; MIWI and MILI are mouse PIWI proteins and EfPiwi is from a freshwater sponge; tags in brackets are library labels; higher = faster piRNA-guided slicing of the target
How it was run: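 Cleave-'n-Seq reactions paired 0.1 nM transcribed, DNA-blocked target RNA library with 1 nM active affinity-purified piRISC holding one synthetic guide, plus or minus 500 nM GTSF1 partner protein, in HEPES–potassium acetate buffer at 33 °C for 0–8 or 0–960 min. After sequencing of uncleaved targets and normalisation to depth and weakly complementary targets, the pre-steady-state cleavage rate was taken from a burst-and-steady-state fit. Three trials were pooled, and k3 was capped at 0.0001 min^-1.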

[1] = auxiliary factor: 500 nM mouse GTSF1
[2] = auxiliary factor: none (no GTSF1)

Sequence	pre-steady-state target cleavage rate [1]	pre-steady-state target cleavage rate [2]
UCCUGGAUGUGCUUGCUAAGUAUUUAGUUA	0.0146 ± 0.0062	0.00546 ± 0.0023
UCCUGGAUGAGCUUGGAUAGUAUUUAGUUA	0.163 ± 0.011	0.00612 ± 0.0024
UCCUGGAUGUCGAUGCAUAGUUUUUAGUUA	0.0108 ± 0.0042	0.0052 ± 0.002
UCCUGGAACAGCUUGCUAUGUAUUUAGUUA	0.0569 ± 0.017	0.00412 ± 0.0022
UCCUGGAUGAGCAUGGAUAGUAUUUAGUUA	0.189 ± 0.019	0.0105 ± 0.0024
UCCUGGAUGUGCUUGAUAGUAUUUAGUUA	0.00721 ± 0.0036	0.00463 ± 0.002
UCCUGGAUGUCCUUUCAUAGUAUUUAGUUA	0.0723 ± 0.011	0.00458 ± 0.0022
UCCUGGUACAGCUUGCAUAGUAUUUACGUUA	0.227 ± 0.039	0.00544 ± 0.0036
UCCUGGUACAGCAUCCAUAGUAUUUAGUUA	0.262 ± 0.077	0.00374 ± 0.0027
UCCUGGAACUGCUUGCAUAGUAAUUAGUUA	0.159 ± 0.012	0.00625 ± 0.0021
UCCUGGAACAGCUUGCAUAGUAUUUGAGUUA	0.209 ± 0.035	0.00299 ± 0.003
UCCUGGAUGUCGUUGCAUAGUAAUUUAGUUA	0.0127 ± 0.0059	0.00447 ± 0.0029
UCCUGGAUGUCGAACCAAAGUAUUUUGUUA	< 0.0001	< 0.0001
UCCUGGAUGUCGAAGCAUAGUAUUUGGUUA	0.0178 ± 0.0055	0.00505 ± 0.0019
UCCUCCUACAGCUUGGAUAGUAUUUAGUAA	0.208 ± 0.02	0.00459 ± 0.0023
UCCUGGAUCAGCUUGCAAAGUAUAUAGUUA	0.104 ± 0.012	0.00771 ± 0.0027
UCCUGGAUGUCGUUGCAUAGUAAAUAGUUA	0.0599 ± 0.019	0.00437 ± 0.0023
UCCUGCUACAGCUUUCAUAGUAUUUAGUUA	0.188 ± 0.021	0.00503 ± 0.0022
UCCUGGAACUGCUUGCAUAGUAUUAAGUUA	0.173 ± 0.022	0.00346 ± 0.0024
UCCUGGAUGUCGUUGCAUAAUAUUUAGUUA	0.0662 ± 0.017	0.00621 ± 0.0023
UCCUGCUACAGCUUGGAUAGUAUUAAGUUA	0.198 ± 0.031	0.00579 ± 0.002
UCCUGGAUGUGCUUGGAUAGUAUUUAGUUA	0.115 ± 0.013	0.00702 ± 0.0024
UCCUGGUACAGCUUCGUUAGUAUUUAGUUA	0.128 ± 0.013	0.00406 ± 0.0022
UCCUGGUACAGCUUGCAUAGUAAAAAGUUA	0.104 ± 0.024	0.00471 ± 0.003
UCCUGGAUGUCGUAGCAUAGUAUUUAGUUA	0.0554 ± 0.011	0.00344 ± 0.0024
UCCUGCUACAGCUUGCAUAGAUAUUUAGUUA	0.0121 ± 0.005	0.00419 ± 0.0019
UCCUGGAUGUCCUAGCAUAGUAUUAAGUUA	0.0366 ± 0.0077	0.00287 ± 0.0022

Sequence	pre-steady-state target cleavage rate [1]	pre-steady-state target cleavage rate [2]
UCCUGGAACAGCUUGCAUAGUCAUUUAGUUA	0.0205 ± 0.008	0.00479 ± 0.0022
UCCUGGAUGUCGUUGCGUAGUAUUUAGUUA	0.0164 ± 0.0059	0.00779 ± 0.0026
UCCUGGAUGUCCUUGCAUAGAUAUUUAGUUA	0.00754 ± 0.004	0.00426 ± 0.0023
UCCUGGAUGACCUUGCAUAGUAUAUAGUUA	0.167 ± 0.034	0.00397 ± 0.0031
UCCUGCUACAGCUUGGAUAGUUUUUAGUUA	0.0668 ± 0.012	0.00289 ± 0.0027
UCCUGGUACAGCUAUGCAUAGUAUUUAGUUA	0.259 ± 0.016	0.0112 ± 0.0038
UCCUGGAUGUCCUUGCAUAGUAGUUUAGUUA	0.0394 ± 0.014	0.00805 ± 0.0029
UCCUCGUACAGCUUGCAUAGUUUUUAGUUA	0.0651 ± 0.008	0.00493 ± 0.0018
UCCUCGAACAGCUUGCAUAGUAUUUAGUAA	0.242 ± 0.015	0.00453 ± 0.0022
UCCUGGAUGUCGAUGCAUAGUAUUUGAGUUA	0.125 ± 0.027	0.00324 ± 0.0024
UCCUGGAUGUCCUUGCAUAGUAUUGUAGUUA	0.102 ± 0.023	0.0041 ± 0.003
UCCUGGAUGUCGAAGUAUAGUAUUUAGUUA	0.0142 ± 0.004	0.00325 ± 0.002
UCCUGGAUGUGGUUGCAUAGUAUUUUGUUA	0.0586 ± 0.023	0.0039 ± 0.0037
UCCUGGAUCAGCUUGCAUAGUAUAUUGUUA	0.118 ± 0.014	0.00518 ± 0.0025
UCCUGGAUCAGUUGCAUAGUAUUUAGUUA	0.257 ± 0.016	0.00796 ± 0.002
UCCUGGAUCAGCUUGCAAAGUAUUUACUUA	0.0828 ± 0.013	0.00392 ± 0.0024
UCCUCCUACAGCUUGCAUAGUAUUUGAGUUA	0.199 ± 0.028	0.00484 ± 0.0026
UCCUGGAACAGCUUGCAUAGAAUUUAGUUA	0.0554 ± 0.01	0.00299 ± 0.0027
UCCUGGAUGUCCUUGCAUAGUAUUUAGUUG [g2:g19:cont:t1G]	0.0765 ± 0.0096	0.00821 ± 0.002
UCCUGCUACAGCUUGCAUUGUAUAUAGUUA	0.194 ± 0.028	0.00483 ± 0.0018
UCCUGGAUGUGCAUGCUUAGUAUUUAGUUA	0.0349 ± 0.011	0.0103 ± 0.0032
UCCUGGAUCCAGCUUGCAUAGUAUUUAGUUA	0.3 ± 0.017	0.00437 ± 0.003
UCCUGGAUGUGCUUGCAAAGUAAUUAGUUA	0.0171 ± 0.0056	0.00395 ± 0.0028
UCCUGGAUGUGCUUGCUAUGUAUUUAGUUA	0.00774 ± 0.0037	0.00498 ± 0.0024
UCCUGGAUGUGCUUGCUUAGUAUUUAGUUA	0.094 ± 0.013	0.0114 ± 0.0031
UCCUGGAUGUGCUAGCAUUGUAUUUAGUUA	0.0146 ± 0.0031	0.00365 ± 0.0026
UCCUGGUACAGCUUGCAUAGUAUUUAGGUUA	0.163 ± 0.044	0.00633 ± 0.0032
